Inconclusive results are not listed. Where a call stands in place of a potency, no number is given. Active and inactive are the calls of the source. Calls come from the whole dose curve; as a rule, active = well fitted inhibition curve with a large enough effect; inconclusive = small, poorly fitted or top-dose-only effect; inactive = no such curve, though single readings can be large or run the other way.
Test: qHTS assay for measurement of the activity of small molecule inhibitors on Zika virus induced Caspase-3 activity in human iPSC derived neural progenitor cells (hNPCs) (AID 1224857); note: nearly all actives have a fitted effect of over 65% in size
Conditions: hNPCs ZIKV-induced caspase-3/7, Caspase-Glo luminescence, 6 h; series mostly up to 45.7 µM
Excerpt: National Center for Advancing Translational Sciences [NCATS]
Johns Hopkins University School of Medicine
Increase in the Caspase-3 activity indicates an activation of apoptosis cell death pathway caused by Zika virus infection in certain types of neuronal cells including human neural progenitor cells (hNPCs), astrocytes, and astrocytoma cell line (SNB-19). This cell-based caspase-3 activity assay measures the increased caspase-3 activity in the human iPSC derived neural progenitor cells (hNPCs) after a 6-hour Zika virus infection with a luminescence readout. A decrease in the luminescence signal in this assay by small molecule treatment indicates an inhibitory effect of that small molecule on the Zika virus induced caspase-3 activity that may correlate with its effect on reduction of Zika virus caused cell death.
The medium for hNPCs consists of DMEM/F12, N2 supplement (ThermoFisher, Cat.# 17502048), NEAA (ThermoFisher, Cat. # 11140050), 2 ug/ml heparin, 2 uM cyclopamine, and B27 (ThermoFisher, Cat. # 17504044). A Caspase-Glo 3/7 assay kit (catalog number G8092; Promega, Madison, WI) was used to detect caspase-3 activity induced by Zika virus infection in human cells. The reagent mixture was reconstituted as described in the protocol from the manufacturer. Polystyrene tissue culture treated and PDL coated white plates were obtained from Greiner Bio-One (Monroe, NC). Cells were seeded in 384- or 1536-well assay plates and cultured at 37 C with 5% CO2 for 16 to 20 hours. The typical cell seeding density in the 1536-well plate assay is 350 cells/well in 3 ul medium for hNPCs in tissue culture treated plates. Compounds were added to cells and incubated for one hour before addition of ZIKV solution to cells (2 FFU/cell). After incubation at 37 C with 5% CO2 for 6 hours, the reagent mixture of Caspase-Glo 3/7 assay kit was added to each well, followed by incubation at room temperature for 30 minutes. The luminescence intensity of the assay plates was measured using a ViewLux plate reader (PerkinElmer). Data were normalized by using the cell-containing wells without ZIKV as a negative control (0% induction of caspase 3/7 activity) and wells containing ZIKV infected cells (Caspase-3 activity induced) as a positive control (100% induction of caspase 3 activity). The percentage inhibitions of the increased Caspase-3 activity by small molecule inhibitors were then calculated.
Potency is the fitted concentration of half-maximal effect.

Row | SMILES | Potency
1 | c1cc2ccc3cccc4ccc(c1)c2c34 | inactive
2 | c1ccc2sc(C3(N4CCCCC4)CCCCC3)cc2c1 | inactive
3 | CC(C)(C)[C@]1(O)C[C@@H]2OC(=O)C[C@@]23C(=O)O[C@@H]2OC(=O)[C@H](O)C213 (stereo not given in full) | inactive
4 | CC(C)NCC(O)c1ccc([N+](=O)[O-])cc1 (stereo not given) | inactive
5 | CC1(C)CC/C(=C/c2ccc(Cl)cc2)C1(O)Cn1cncn1 (stereo not given) | inactive
6 | CCCN1CCO[C@@H]2c3cc(O)ccc3OC[C@@H]21 | inactive
7 | CC(O)CN1CCN(CC(=O)[O-])CCN(CC(=O)[O-])CCN(CC(=O)[O-])CC1.[Gd+3] (stereo not given) | inactive
8 | CC(C)Oc1cccc(NC(=O)c2ccccc2C(F)(F)F)c1 | inactive
9 | COc1ccc2c(c[n+](C)c3c4cc5c(cc4ccc23)OCO5)c1OC | inactive
10 | C[C@]12CC[C@@H]3[C@@H](CCC4=CC(=O)CC[C@@H]43)[C@@H]1CC[C@@H]2OC(=O)CCc1ccccc1 | inactive
11 | CC(C)[C@H]1CN[C@H](C(=O)O)[C@H]1CC(=O)O | inactive
12 | CO/C=C(/C(=O)OC)c1ccccc1Oc1cc(Oc2ccccc2C#N)ncn1 | inactive
13 | CCCN(CCC)C1CCc2ccc(O)cc2C1 (stereo not given) | inactive
14 | CCNC(=O)C[C@@H]1N=C(c2ccc(Cl)cc2)c2cc(OC)ccc2-n2c(C)nnc21 | inactive
15 | NC(=O)CN1CC(O)CC1=O (stereo not given) | inactive
16 | O=C(Nc1ccncc1)C(=O)c1cn(Cc2ccc(Cl)cc2)c2ccccc12 | inactive
17 | C[C@]12Cc3cn[nH]c3C[C@@H]1CC[C@@H]1[C@H]2CC[C@@]2(C)[C@H]1CC[C@]2(C)O | inactive
18 | CC(=O)Nc1ccc(OC[C@](C)(O)C(=O)Nc2ccc([N+](=O)[O-])c(C(F)(F)F)c2)cc1 | inactive
19 | Cc1nccc2c1[nH]c1ccccc12 | inactive
20 | Nc1ccc(Cl)cc1 | inactive

Row | SMILES | Potency
21 | O=C(O)c1cc(Oc2ccc(C(F)(F)F)cc2Cl)ccc1[N+](=O)[O-] | inactive
22 | Clc1cnc(Oc2ccc(Oc3ncc(Cl)cc3Cl)cc2)c(Cl)c1 | inactive
23 | CC[C@@H]1[C@@H](C)O[C@@](O)([C@@H](C)[C@H](O)[C@H](C)[C@H]2OC(=O)C=CC=C[C@@H](C)[C@@H]([C@@H](C)[C@@H](O)[C@H](C)[C@@]3(O)C[C@H](O[C@H]4C[C@H](O)[C@H](O)[C@H](C)O4)[C@H](CC)[C@@H](C)O3)OC(=O)C=CC=C[C@@H]2C)C[C@H]1O[C@H]1C[C@H](O)[C@H](O)[C@H](C)O1 | inactive
24 | CN[C@@H](C)[C@H](O)c1ccccc1 | inactive
25 | O=[N+]([O-])c1ccc([As](=O)(O)O)cc1 | inactive
26 | CCN1C[C@]2(OC(=O)c3ccccc3NC(C)=O)CC[C@H](OC)[C@@]34[C@H]5CC6[C@@H](OC)C[C@](O)(C(C[C@@H]23)[C@@H]14)[C@@]5(O)[C@@H]6OC | inactive
27 | CC(=O)OCC1=C(C(=O)O)N2C(=O)[C@@H](N)[C@@H]2SC1 | inactive
28 | O=C1CCC[C@@H]2[C@H]3CCCN4CCC[C@@H](CN12)[C@@H]34 | inactive
29 | CN1[C@H]2CC(O)C[C@H]1[C@H]1O[C@H]12 (stereo not given in full) | inactive
30 | O=S(=O)(O)C(F)(F)C(F)(F)C(F)(F)C(F)(F)F | inactive
31 | CC[N+]1(CCOC(=O)C(O)(c2ccccc2)c2ccccc2)CCCCC1 | inactive
32 | CSCC[C@@H](NC(=O)[C@@H](Cc1ccccc1)NC(=O)CNC(=O)CNC(=O)[C@@H](N)Cc1ccc(O)cc1)C(=O)O | inactive
33 | O=C(O)CC[N+](=O)[O-] | inactive
34 | CCOC(=O)c1cncn1[C@H](C)c1ccccc1 | inactive
35 | Cc1ccc(Cl)c(O)c1 | inactive
36 | CC(C)[C@H]1C(=O)N[C@H](CO)Cc2c[nH]c3cccc(c23)N1C | 23.5 µM (active)
37 | CS(=N)(=O)CC[C@H](N)C(=O)O (stereo not given in full) | inactive
38 | COc1cccc2c1[C@]13CCN(CC4CC4)[C@H](C2)[C@]1(OC)CCC(=O)C3 | inactive
39 | CN1CCN(c2ccc([N+](=O)[O-])c3no[n+]([O-])c23)CC1 | inactive
40 | NC1=NC(=O)N2CC12 (stereo not given) | inactive
